Compound activity deposited in PubChem by National Center for Advancing Translational Sciences (NCATS).
D1 agonist – Allosteric Agonists of the Human D1 Dopamine Receptor: qHTS; HEK293 T-REx D1 cells, calcium flux, agonist mode; activation, % at 2 µM; 1% of 360,000 active; further: 0% is about no effect
Target sequence (P21728 whole entry, looked up): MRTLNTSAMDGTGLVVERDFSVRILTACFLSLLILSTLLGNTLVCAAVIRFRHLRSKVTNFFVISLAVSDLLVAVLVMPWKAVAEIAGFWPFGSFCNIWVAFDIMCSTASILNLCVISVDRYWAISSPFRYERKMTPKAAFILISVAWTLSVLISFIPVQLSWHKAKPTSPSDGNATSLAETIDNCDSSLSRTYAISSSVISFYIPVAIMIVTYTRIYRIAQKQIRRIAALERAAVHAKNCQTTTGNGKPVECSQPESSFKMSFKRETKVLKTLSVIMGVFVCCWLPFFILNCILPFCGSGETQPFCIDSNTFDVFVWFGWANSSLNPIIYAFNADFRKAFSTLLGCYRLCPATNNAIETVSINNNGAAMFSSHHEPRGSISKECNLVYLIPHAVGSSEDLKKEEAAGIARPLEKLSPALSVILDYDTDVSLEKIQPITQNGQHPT
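Agonism was scored from calcium flux recorded over 180 s (1 read/s) after pintool compound addition, following a 10-cycle baseline. Cells were inducible force-coupled HEK293 TREx D1, plated overnight at 30 C and loaded with no-wash calcium dye.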
TRHR PAM – qHTS for Small Molecule Agonists and Allosteric Enhancers of Human TRH Receptor: Primary Screen for Enhancers; Thyrotropin-releasing hormone receptor (Homo sapiens), P34981; TRHR cells, fluo-8 calcium fluorescence, EC20 TRH enhancement; enhancement, % at 2 µM; 0.66% of 360,000 active; AID 493056, 2011; in the data active means enhancement above about 30%; further: 0% is about no effect
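TRHR-expressing cells loaded with fluo-8 calcium dye were read kinetically (ex 480/em 530) during compound addition, then stimulated with an EC20 of TRH (10 nM final). Enhancement of the Gq-mediated intracellular calcium response was scored.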
D1 PAM – Potentiators of Human D1 Dopamine Receptor: qHTS. HEK293 TREx D1 cells, calcium flux, dopamine EC20 potentiation. 0.036% of 360,000 active. D(1A) dopamine receptor (Homo sapiens), P21728. AID 504651, 2011. potentiation, % at 10 µM; in the data active means potentiation above about 30%; further: 0% is about no effect
TRHR agonist – qHTS for Small Molecule Agonists and Allosteric Enhancers of Human TRH Receptor: Primary Screen for Agonists | AID 493084, 2011 | activation, % at 2 µM | 0.18% of 360,000 active | TRHR cells, calcium flux fluo-8, FDSS agonist mode; further: 0% is about no effect
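TRHR-expressing cells loaded with fluo-8 calcium dye; 23 nL library compound pin-transferred, kinetic FDSS fluorescence (Ex 480/Em 530) recorded about 180 s for agonist-induced calcium release, before a 10 nM TRH EC20 addition for potentiator mode.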
D1 antag – Antagonist of Human D 1 Dopamine Receptor: qHTS | D(1A) dopamine receptor (Homo sapiens), P21728 | HEK293 TREx D1 cells, calcium flux, dopamine EC80; active compounds read low | activity change, negative = inhibition, % at 10 µM | 3.2% of 360,000 active; in the data active means activity change below about -30%; further: on the % scale 0 is the no-effect control and ±100 the full control effect
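Cells carrying a force-coupled, tetracycline-inducible human D1 receptor report calcium flux. Each well gets a 10 s baseline, compound with 180 s monitoring, then an EC80 dopamine stimulus with a second 180 s kinetic read.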
An asterisk follows results filed as active; . = no result given. Compounds with a hit are over-represented: about 4.7% of the library has one in this group of screens. Unless noted, no stated cut-off is given here; in the data, active means activation above about 30%; inactive means the rest.

SMILES	D1 agonist	TRHR PAM	D1 PAM	TRHR agonist	D1 antag
CC(C)c1ccc(S(=O)(=O)c2nnn3c2nc(NCCc2ccccc2)c2sccc23)cc1	4.4	2.0	-1.6	1.3	-8.2
Cc1ccc(CNC(=O)C2CCC(=O)N(CCc3cccc(F)c3)C2)cc1 (stereo not given)	1.7	-2.9	-10.8	-1.4	-42.9*
CC(C)n1cnc2c(N(C)c3ccccc3)nc(N(CCN(C)C)Cc3ccccc3)nc21	28.1	-5.9	0.5	4.0	-104.0*
Cc1ccc(C=Nc2cccnc2N)cc1	89.9*	-2.0	12.9	12.9	7.0
O=C(CN1C(=O)NC2(CCCC2)C1=O)Oc1ccc2ccc(=O)oc2c1	4.0	-0.9	-3.2	-2.6	-20.4
C=CCNC(=O)CSc1nnc(-c2ccc(S(=O)(=O)N3CCCC3)cc2)n1C	6.0	-2.8	.	-0.8	-4.7
COc1ccc(C2(CNC(C)=O)CCOCC2)cc1OC	1.6	2.0	.	0.2	-35.1*
CCN(CC)c1ccc2cc(C(N)=O)c(=O)oc2c1	32.4*	3.8	2.0	-0.5	0.6
Cc1ccc(Cl)cc1NC(=O)Nc1nnc(N(C)Cc2ccccc2)s1	0.5	15.9	-1.9	0.0	-8.3
O=C(Nc1ccc(Cl)cc1)c1cc2c(Cl)nc3ccccc3c2s1	2.8	48.2*	-6.0	0.6	-7.8
CCOC(=O)C1C(=O)C=C(/C=C/c2ccc(N(C)C)cc2)CC1c1ccccc1 (stereo not given)	229.7*	17.9	7.8	73.1*	-23.6
COc1ccc(S(=O)(=O)Oc2ccc3ccccc3c2)cc1	13.1	-5.0	-12.2	0.4	-39.2*
Cc1cc(/C=C2/C(=O)N(C)C(=S)N2C)ccc1N1CCCC1	127.5*	-3.2	7.5	28.8	.
CC1CCCC(NC(=S)Nc2ccc(SC(F)F)cc2)C1C (stereo not given)	18.3	4.9	-9.4	-0.4	-43.9*
COc1ccc(N2C(=O)C3C4C=CC(CC4)C3C2=O)c([N+](=O)[O-])c1 (stereo not given)	2.6	39.0*	0.9	-0.4	23.8
COc1ccc(CCNCC(O)COc2c(C)cccc2C)cc1OC (stereo not given)	6.8	1.1	-11.0	0.8	-38.1*
O=C(Cc1ccc(Cl)cc1)Nc1cccc(S(=O)(=O)Nc2ccccc2F)c1	7.2	0.4	-5.8	-0.2	-8.4
CCOc1cc2c(cc1C(C)(C)C)NC(=O)CS2	-0.2	-2.6	-1.7	-0.4	-85.1*
O=C(CCCn1c(=O)c2sccc2n(Cc2cccc(Cl)c2)c1=O)NCc1ccc2c(c1)OCO2	5.2	-2.6	3.5	0.4	-8.1
O=C(c1ccncc1)c1ccc(N2CCN(C3CC(=O)N(Cc4cccs4)C3=O)CC2)cc1 (stereo not given)	12.7	-7.7	-4.7	0.4	-39.2*
Cc1ccnc(NS(=O)(=O)c2ccc(NC(=O)C3CCCCC3C(=O)O)cc2)n1 (stereo not given)	1.5	6.6	14.2	-0.1	9.3
O=C(O)CCN(CCC(=O)O)S(=O)(=O)c1ccccc1	1.7	0.5	-2.4	0.2	-2.4
Cc1ccc(C)c(OCC(=O)Nc2ccc(N3CCOCC3)cc2N2CCOCC2)c1	1.6	9.1	-2.4	0.0	-2.3
Cc1cccc(-n2c(N)c(-c3nc4ccccc4n3C)c3nc4ccccc4nc32)c1	59.6*	0.3	2.5	12.9	2.9
CCc1ccc2oc(C(=O)N3CCN(c4ccc(OC)cc4)CC3)cc(=O)c2c1	5.6	-0.8	-5.7	-1.0	-40.8*
SMILES	D1 agonist	TRHR PAM	D1 PAM	TRHR agonist	D1 antag
Cc1cccc(-c2nc(C#N)c(NCc3ccco3)o2)c1	1.3	-4.8	0.5	-1.1	-31.0*
c1coc(CNc2ncnc3[nH]ncc23)c1	6.0	7.5	-4.3	1.8	-40.7*
CCc1ccccc1NC(=O)Nc1ccc2c(c1)N(CC)C(=O)c1ccccc1S2	3.4	-1.1	-1.4	-0.4	4.3
Fc1ccc(CNc2nc(-c3ccco3)cc(C(F)(F)F)n2)cc1	6.3	38.3*	-0.5	0.4	6.3
Cc1cccc(CS(=O)(=O)Cc2ccc(C(=O)NCc3ccc(Cl)cc3)o2)c1	9.2	-1.0	-7.9	-0.1	-5.5
Cc1ccc(CN2C3CCCC2CC(NC(=O)c2ccc(F)cc2)C3)cc1 (stereo not given)	8.4	-1.2	-12.3	0.8	-44.8*
CC(OC(=O)CC(C)c1ccccc1)C(=O)Nc1ccc(Cl)cn1 (stereo not given)	4.9	-10.6	-3.5	-0.5	-4.9
COc1ccccc1NC(=O)Cn1c(=O)n(CCCCCC(=O)NCc2ccccc2)c(=O)c2sccc21	1.7	2.8	-0.5	-0.8	6.9
O=C(COc1ccc(Cl)cc1)NCc1ccncc1	1.4	12.7	0.8	-0.2	5.1
COc1ccc(-c2nc(C)c(CCNC(=O)C(=O)Nc3c(C)cccc3C)s2)cc1OC	-0.5	0.5	-4.3	-0.9	22.3
COC(=O)C1=C(C)N(C(C)C)C(=O)C1(NC(=O)c1ccc(C(C)(C)C)cc1)C(F)(F)F (stereo not given)	1.8	-6.0	-2.5	-1.2	0.3
COc1ccc(C)cc1N(C)C(=O)c1c2c(nc3ccccc13)C(=O)N(C1CCCCC1)C2	-0.9	-6.8	-2.6	-0.8	16.7
CCc1ccc(NC(=O)Nc2cccs2)cc1	10.7	-4.9	-6.6	0.6	-36.9*
Cc1ccccc1Cn1c(=O)n(CCc2ccccc2)c(=O)c2sc3ccccc3c21	6.9	11.9	0.4	-1.4	-2.4
O=C(NCCN1CCOCC1)Nc1ccc(Cl)cc1Cl	1.3	2.0	2.4	-0.2	-44.5*
COC(=O)CCC(=O)Nc1ccc(S(=O)(=O)Nc2nc(C)cc(C)n2)cc1	-0.8	-0.4	10.4	-0.3	-2.6
CCOC(=O)Cc1c(C)nc2cc(-c3ccc(C(C)(C)C)cc3)nn2c1C	1.1	2.2	-5.7	0.6	-39.1*
Cc1cccc(CSc2nc(=O)c3c(n2C)NC(=O)CC3c2cccc(O)c2)c1 (stereo not given)	1.3	-2.0	0.7	-1.7	-7.7
O=S(=O)(NCC(c1ccco1)N1CCN(c2ccccc2)CC1)c1ccc(F)cc1 (stereo not given)	2.8	2.0	-13.6	-0.7	-30.3*
Cc1cccc(OCC(=O)NCc2ccc(F)cc2)c1	2.4	-2.8	-2.2	-1.0	-26.6
